The full list was thinned out, with hits kept by preference.
HT1080NT lethal: qHTS for induction of synthetic lethality in tumor cells producing 2HG: qHTS for the HT-1080-NT fibrosarcoma cell line. HT-1080-NT fibrosarcoma viability, CellTiter-Glo ATP luminescence, 48 h. hit rate 1.6% among 360,000. Potency, µM (highest dose often 46.1 µM), for the others: at the highest dose activity, negative = less viability, usual class: cytotoxic;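 further: NT is the 2HG producing partner of a matched IDH1 knockdown line; potency means the concentration at half of the fitted maximal effect; 0% = DMSO-treated cells and -100% = media-only wells without cells; nearly all actives have a fitted effect of over 55% in size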
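Toxicity toward the 2HG-producing NT line was scored as %Activity, normalised to DMSO and no-cell wells, from CellTiter-Glo luminescence after 48 hours' treatment.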
TDP1 cell noCPT: qHTS for Inhibitors of human tyrosyl-DNA phosphodiesterase 1 (TDP1): qHTS in cells in absence of CPT; hit rate 15% among 420,000; DT40 Tdp1-/- hTDP1 cells, no CPT, ATP luminescence, 48 h; Potency, µM (titrated, usually from 46.2 µM), for inactives: at the top dose activity change, negative = growth inhibition, most hits filed as inhibitors; further: potency means the concentration at half of the fitted maximal effect; nearly all actives have a fitted effect of over 55% in size
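Camptothecin absent (DMSO only). Human TDP1-complemented DT40 knockout cells, 400 cells/well, 37 °C for minimum 48 hr; ATP measured via CellTiter-Glo, 30 min dark incubation, luminescence.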
HT1080 IDH1KD tx: qHTS for induction of synthetic lethality in tumor cells producing 2HG: qHTS for the HT-1080-IDH1KD cell line; hit rate 2% among 360,000; Potency, µM (doses to about 46.1 µM), inactives show at the top dose activity, negative = toxicity, usual class: cytotoxic; HT-1080 IDH1 knockdown viability, ATP luminescence, 48 h; AID 686971, 2013;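 further: potency means the concentration at half of the fitted maximal effect; 0% = DMSO wells and -100% = cell-free medium wells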
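Using the IDH1-knockdown HT-1080 line run in the same batch and compound series as the NT line, viability after 48 h at 37 °C was determined by CellTiter-Glo luminescence and expressed as % activity.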
TDP1 cell CPT: qHTS for Inhibitors of human tyrosyl-DNA phosphodiesterase 1 (TDP1): qHTS in cells in presence of CPT; chicken DT40 Tdp1-/-;hTDP1 cells + 20 nM CPT, ATP luminescence, 48 h; hit rate 12% among 420,000; Potency, µM (titrated, usually from 46.2 µM), for inactives: at the highest dose activity change, negative = growth inhibition, actives largely listed as inhibitors; further: potency means the concentration at half of the fitted maximal effect; nearly all actives have a fitted effect of over 55% in size
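Cell growth measured by CellTiter-Glo luminescence after a minimum 48 h, 37 C compound exposure with 20 nM CPT in Tdp1-knockout DT40 cells stably expressing hTDP1, seeded 400/well; qHTS titration format.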
IL1B secr inh: qHTS for Inhibitors of Inflammasome Signaling: IL-1-beta AlphaLISA Primary Screen | THP-1 LPS/ATP IL-1B secretion, AlphaLISA, 16 h; hits give low values | activity change, % at 57.5 µM | hit rate 4.7% among 360,000 | AID 743279, 2014; in the data active means activity change below about -50%; inconclusive means mostly about -30% to -49%
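THP-1 cells pretreated 1 hr with compounds (up to 57.5 uM final), then stimulated with LPS (250 ng/mL final) plus ATP (1.25 mM final); secreted IL-1B measured by AlphaLISA after 16 hr, decreased signal indicating inhibition.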
12-LOX inh: Primary qHTS assay for inhibitors of human arachidonate 12S-lipoxygenase (ALOX12): Round 2; Potency, µM (doses to about 108 µM), for the others: top-dose activity change, negative = inhibition, actives largely listed as inhibitors; purified 12hLO, xylenol orange hydroperoxide absorbance; hit rate 1.1% among 580,000; AID 1671190, 2021; Polyunsaturated fatty acid lipoxygenase ALOX12 (Homo sapiens), P18054; further: potency means the concentration at half of the fitted maximal effect
Target sequence (P18054 whole entry, looked up): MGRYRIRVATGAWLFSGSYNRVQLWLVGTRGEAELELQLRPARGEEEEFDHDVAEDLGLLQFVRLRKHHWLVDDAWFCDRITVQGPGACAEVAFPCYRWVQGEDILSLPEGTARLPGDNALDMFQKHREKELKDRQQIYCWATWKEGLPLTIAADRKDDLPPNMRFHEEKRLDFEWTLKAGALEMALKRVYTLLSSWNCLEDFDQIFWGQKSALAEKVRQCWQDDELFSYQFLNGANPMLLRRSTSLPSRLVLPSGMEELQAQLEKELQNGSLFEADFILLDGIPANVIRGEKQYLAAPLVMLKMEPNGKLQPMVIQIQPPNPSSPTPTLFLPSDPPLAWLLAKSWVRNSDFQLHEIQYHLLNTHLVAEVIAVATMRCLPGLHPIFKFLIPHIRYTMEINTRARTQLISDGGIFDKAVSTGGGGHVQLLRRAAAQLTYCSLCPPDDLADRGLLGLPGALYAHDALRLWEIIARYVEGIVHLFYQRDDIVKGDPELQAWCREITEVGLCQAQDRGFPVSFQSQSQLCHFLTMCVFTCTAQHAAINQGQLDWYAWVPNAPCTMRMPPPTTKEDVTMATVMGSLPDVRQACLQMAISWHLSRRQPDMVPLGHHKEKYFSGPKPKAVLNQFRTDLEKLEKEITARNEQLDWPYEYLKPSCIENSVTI
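Hydroperoxide product was detected by ferrous iron/xylenol orange as the 573 to 405 nm absorbance ratio. Arachidonic acid at 40 uM (final) was turned over for 30 min at room temperature by 150 nM human 12hLO, pH 7.0 Hepes buffer, after 15 min compound preincubation.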
An asterisk follows results filed as active; i = inactive; ? = inconclusive; . = not tested or not shown; [ ] = another dose, or the depositor's remark. Unless noted, the call rests on the fitted dose curve; in most records, active means well fitted curve in the direction sought with a large enough effect; inconclusive means small, poorly fitted or top-dose-only effect, or another doubt; inactive means no such curve, though single readings can be large; an effect the other way counts as inactive or inconclusive. Unless noted, on the % scale 0 is the no-effect control and ±100 the full control effect.

SMILES | HT1080NT lethal | TDP1 cell noCPT | HT1080 IDH1KD tx | TDP1 cell CPT | IL1B secr inh | 12-LOX inh
C=CCC1(CO)CCCN(C(=O)CCN(C)S(C)(=O)=O)C1 (stereo unspecified) | . | . | . | . | . | 19%
COc1cccc(Cn2c3ccc(NC(=O)CC(C)C(F)(F)F)cc3c(=O)n2C)c1 (stereo unspecified) | 4% | ? | 8% | ? | -20 | -16%
S=c1[nH]nc(-c2cc(-c3ccccc3)n[nH]2)n1/N=C/C=C/c1ccco1 | -3% | ? | -7% | -1% | 13 | 40µM*
CCN(CC(=O)Nc1cc(Cl)ccc1C)C(=O)C1CCN(c2ncnc3sc(C)c(C)c23)CC1 | ? | 6.5µM* | ? | 18µM* | -12 | 4%
Oc1ccccc1-c1cnc2cccnn12 | 7% | ? | 1% | 16µM* | 28 | -16%
CCn1ccnc1CN(C)C(=O)c1cc(COc2ccc(OC)c3ccccc23)on1 | -25% | ? | ? | 15µM* | -16 | i
CCOC(=O)[C@]12CCC=C1N(Cc1cccc3ccccc13)C(=O)[C@H](CC(=O)NCc1ccc(OC)c(OC)c1)C2 | ? | 16µM* | ? | ? | ? | -3%
S=C(Nc1ccc(Cl)cc1Cl)NC1CCN(Cc2ccccc2)CC1 | -20% | 16µM* | -12% | 21µM* | 4 | -26%
Cc1ccc(S(=O)(=O)/N=C2/NC(=O)/C(=C/c3cc([N+](=O)[O-])ccc3O)S2)cc1 | 12% | 2% | 6% | 2% | 0 | 10µM*
COc1cc(C2CC(=O)N3CN(c4ccc(C)c(Cl)c4)CSC3=C2C#N)ccc1O (stereo unspecified) | . | . | . | . | . | 0.89µM*
COc1cccc([S+](=O)([O-])N2CCC3(C2)C(=O)N(Cc2ccccc2)c2ccccc23)c1 (stereo unspecified) | . | . | . | . | . | 23%
CC1=C(C(=O)N2CCOCC2)CC(CC(=O)NCc2cccs2)C(=O)N1Cc1ccc(C(C)(C)C)cc1 (stereo unspecified) | -2% | ? | 1% | 15µM* | 22 | -15%
COc1ccc(NC(=O)C2CCCN(S(=O)(=O)c3ccc4c(c3)CCCN4C(C)=O)C2)cc1Cl (stereo unspecified) | 5% | ? | 6% | 21µM* | 27 | -8%
Nn1c(SCC(=O)N2CCCCCC2)nnc1-c1cccs1 | . | . | . | . | . | 0%
CC1=C(C(=O)N(C(C)C)C(C)C)CC(CC(=O)NCc2cccs2)C(=O)N1Cc1ccc(C(C)(C)C)cc1 (stereo unspecified) | ? | 23µM* | ? | ? | -59* | -1%
CC1(Oc2cccc(C#N)c2)CCN(Cc2ccccc2OC(F)F)C1 (stereo unspecified) | -26% | ? | 8% | ? | -19 | -17%
CC1(C)Cc2c(cnn2-c2ccccc2)-c2c1c1ccccc1n2CC(O)CCl (stereo unspecified) | 18µM* | ? | 21µM* | ? | 21 | 0%
NNc1nc2sc3c(c2c(=O)n1Cc1ccccc1)CCC3 | -4% | -11% | 0% | -17% | -5 | 66%
N#Cc1nc(COc2ccccc2F)oc1NCCCN1CCOCC1 | . | . | . | . | . | 48%
Cc1ccc(NC(=O)c2cn(CCC#N)nc2-c2cccs2)c([N+](=O)[O-])c1 | -3% | 12µM* | -11% | ? | 0 | -8%
CN1CCCC1CNC(=O)c1cc2ccccc2o1 (stereo unspecified) | . | . | . | . | . | -24%
O=C(Nc1ccccc1Br)C12CC3CC(CC(Cl)(C3)C1)C2 | . | . | . | . | . | 9%
Cc1ccc(-n2ncc3c(SCc4cccc(C)c4)ncnc32)cc1 | ? | -29% | ? | -24% | 15 | -21%
O=C(NCc1ccc(F)cc1)c1nc(-c2ccc(Cl)cc2)c2ccccn12 | . | . | . | . | . | 18%
Cc1ccc2occ(-c3cc(-c4ccc(Cl)cc4)nc4c3COc3ccccc3-4)c(=O)c2c1 | . | 1% | . | 0% | . | -7%
SMILES | HT1080NT lethal | TDP1 cell noCPT | HT1080 IDH1KD tx | TDP1 cell CPT | IL1B secr inh | 12-LOX inh
CCOc1ccc(NC(=O)C2CCCN(S(=O)(=O)c3ccc4c(c3)CC(C)N4C(C)=O)C2)cc1 (stereo unspecified) | -1% | -19% | -1% | ? | -1 | 0%
COc1ccc(C2C3(C#N)C(N)=NC(OC)(OC)C23C#N)cc1 (stereo unspecified) | -1% | ? | -11% | -14% | -92* | -12%
Cc1cccc(CC(C)NC(=O)c2oc3c(F)cccc3c2C)n1 (stereo unspecified) | -6% | 10µM* | -13% | ? | -1 | -5%
CCC(C(=O)NC1CCCC1)N(Cc1ccccc1Cl)C(=O)c1snc(C(N)=O)c1N (stereo unspecified) | -10% | 13µM* | -2% | -5% | -1 | 1%
CC(C)(C)Nc1nc(C(N)=O)nc(N2CCOCC2)n1 | -6% | ? | -8% | ? | -9 | -4%
O=C(N/N=C/c1cc(Br)c(Br)o1)c1cccnc1 | ? | 18µM* | ? | 16µM* | 6 | -9%
NC(c1csc(Nc2nncc3ccccc23)n1)c1ccccc1Cl (stereo unspecified) | ? | 15µM* | -23% | 29µM* | -22 | ?
COc1ccc(C(=O)N2CCc3ccc(C(=O)NCc4ccc(C)o4)cc32)cc1 | . | . | . | . | . | 24%
C=CC(COCc1ccccc1)N([C@@H](Cc1ccccc1)C(=O)OC)S(=O)(=O)c1ccccc1Br (stereo partly specified) | -5% | 23µM* | -9% | ? | 12 | -1%
Cc1c(-c2ccc(O)cc2)nn(-c2ccc(O)cc2)c1-c1ccc(OCCN2CCCCC2)cc1 | . | 30µM* | . | 19µM* | . | 20µM*
CCn1cnc2cc(NCc3nc4ccccc4n3Cc3ccccc3)ccc21 | -22% | ? | -12% | 15µM* | -13 | 13%
COc1ccc(-c2nc(C(C)C)nc3c2CN([S+](=O)([O-])c2ccccc2)CC3)cc1 | . | . | . | . | . | 47%
